Source: PubChem (National Center for Advancing Translational Sciences (NCATS))
Hits are enriched below; roughly 0.81% of the tested compounds scored in any of these assays.
TRPML1 blocker: qHTS for Inhibitors of the Human Mucolipin Transient Receptor Potential 1 (TRPML1) | Mucolipin-1 (Homo sapiens), Q9GZU1 | activity change, negative = inhibition, % (test concentration not listed) | 0.02% of 390,000 active | AID 624415, 2012 | TRPML1-inducible cells, Ca2+ dye fluorescence, FDSS; active compounds read low; inhibition of EC80 agonist-evoked calcium signal; in the data active = activity change below about -50%;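 note: stimulus is agonist 54-4 at its EC80 concentration; % is set by controls: 0 for no effect and ±100 for the full control effect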
Target sequence (Q9GZU1 whole entry, looked up): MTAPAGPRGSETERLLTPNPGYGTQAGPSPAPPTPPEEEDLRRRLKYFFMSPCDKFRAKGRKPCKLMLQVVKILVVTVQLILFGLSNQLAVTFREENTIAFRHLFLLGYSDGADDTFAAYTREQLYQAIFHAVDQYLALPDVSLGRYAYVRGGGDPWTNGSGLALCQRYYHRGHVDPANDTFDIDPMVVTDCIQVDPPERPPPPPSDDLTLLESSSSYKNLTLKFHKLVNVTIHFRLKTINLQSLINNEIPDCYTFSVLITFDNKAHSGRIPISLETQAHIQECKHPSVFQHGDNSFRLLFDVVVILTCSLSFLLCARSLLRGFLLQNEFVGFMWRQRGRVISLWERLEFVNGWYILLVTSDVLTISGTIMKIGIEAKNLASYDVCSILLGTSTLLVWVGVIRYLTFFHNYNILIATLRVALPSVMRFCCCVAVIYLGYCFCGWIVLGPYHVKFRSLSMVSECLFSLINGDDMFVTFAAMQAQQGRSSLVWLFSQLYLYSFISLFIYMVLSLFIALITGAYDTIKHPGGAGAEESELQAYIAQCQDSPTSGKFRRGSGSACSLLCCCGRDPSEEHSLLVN
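Tet-induced TRPML1-DL cells loaded with Ca8 no-wash calcium dye were read kinetically on FDSS. Compound addition was followed by EC80 agonist 54-4 (4 uM final); inhibition was read over 110 s.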
TRPML1 ag: qHTS for Agonists of the Human Mucolipin Transient Receptor Potential 1 (TRPML1); TRPML1-expressing cells, Ca2+ dye fluorescence, FDSS; 0.12% of 410,000 active; activation, % (test concentration not listed); Mucolipin-1 (Homo sapiens), Q9GZU1; in the data active = activation above about 50%; note: 0% is about no effect
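Cells: TRPML1-DL, 1X Tet inducer, ~16 h at 37 degrees C/5% CO2. Dye: ABD Ca8 no-wash + quencher, 45-90 min RT. Read: 10 s baseline, compound add, 110 s agonist phase; 54-4 EC80 (4uM final), 110 s antagonist phase.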
TRHR agonist: qHTS for Small Molecule Agonists and Allosteric Enhancers of Human TRH Receptor: Primary Screen for Agonists. 0.18% of 360,000 active. TRHR cells, calcium flux fluo-8, FDSS agonist mode. activation, % at 2 µM. Thyrotropin-releasing hormone receptor (Homo sapiens), P34981; in the data active = activation above about 30%; note: 0% is about no effect
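TRHR-expressing cells loaded with fluo-8 calcium dye; 23 nL library compound pin-transferred, kinetic FDSS fluorescence (Ex 480/Em 530) recorded about 180 s for agonist-induced calcium release, before a 10 nM TRH EC20 addition for potentiator mode.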
TRHR enhancer: qHTS for Small Molecule Agonists and Allosteric Enhancers of Human TRH Receptor: Primary Screen for Enhancers; TRHR cells, fluo-8 calcium fluorescence, EC20 TRH enhancement; enhancement, % at 2 µM; Thyrotropin-releasing hormone receptor (Homo sapiens), P34981; 0.66% of 360,000 active; in the data active = enhancement above about 30%; note: 0% is about no effect
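TRHR-expressing cells loaded with fluo-8 calcium dye were read kinetically (ex 480/em 530) during compound addition, then stimulated with an EC20 of TRH (10 nM final). Enhancement of the Gq-mediated intracellular calcium response was scored.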
Starred values were filed as active, the others as inactive; ? = inconclusive; . = no result shown; ! = repeats disagree.

SMILES | TRPML1 blocker | TRPML1 ag | TRHR agonist | TRHR enhancer
Nc1c(C(=O)c2ccccc2)sc2nsc(SCCN3CCCC3)c12 | -18 | ? | 54* | -8
C=CCNc1nc(NC2CCN(C)CC2)c2cc(OC)c(OC)cc2n1 | . | 0 | . | .
CCOc1ccc(NC(=O)c2nc(S(=O)(=O)Cc3ccc(F)cc3)ncc2Cl)cc1 | . | 1 | . | .
COc1c(CC=C(C)C)cc(C2CC(=O)c3c(O)cc(O)cc3O2)cc1CC=C(C)C (stereo not given) | . | . | 0 | 33*
O=C(CSCc1ccc(Cl)cc1)Nc1cccc(C(=O)O)c1 | -6 | 0 | 1 | 38*
C=CCN1C(=O)/C(=C/C=C2/N(CC)c3ccc(S(=O)(=O)N(C)C)cc3N2CC)SC1=S | -19 | 0 | 45* | 9
COc1ccc(CCNC(=O)c2cc(-c3ccc(C)cc3)nc3n[nH]c(-c4ccccc4)c23)cc1OC | -16 | 1 | 0 | 48*
CCN(CC)c1ccc(C(=O)O)cc1 | -15 | 0 | 0 | 0
OC(Br)C(O)C(O)N1CCCc2ccccc21 (stereo not given) | . | -1 | . | .
COc1c2ccccc2c(OC)c2ccccc12 | 3 | 0 | 0 | -5
Cc1cc(C)n(-c2nc(Nc3ccccc3)nc(-n3nc(C)cc3C)n2)n1 | 15 | 0 | 0 | 4
C(=C\c1nc2ccccc2o1)/c1ccc2c(c1)OCO2 | . | 1 | . | .
CCOC(=O)c1c(NC(=O)COC)sc(C)c1C | 0 | -1 | 0 | -5
COc1cc(C)nc(-c2csc(C)n2)n1 | 4 | 0 | -1 | 31*
CCC(=O)NC(c1ccc(Br)o1)c1cc(Cl)c2cccnc2c1O (stereo not given) | . | . | 30* | 4
CC(C)(C)n1ncc2c(=O)n(Cc3ccc(C#N)cc3F)cnc21 | 23 | 0 | . | .
CSc1nc2c(c(=O)[nH]c(=O)n2C)n1Cc1ccccc1 | -12 | 0 | 0 | 31*
COc1cc(N)c(NC(=O)/C=C/c2nc3cc(OC)c(OC)cc3[nH]2)cc1OC | . | 0 | . | .
COc1ccccc1Cn1c(-c2ccccc2OC)nc2ccccc21 | 6 | 2 | 0 | 37*
Cc1ccc(NC(=O)CN2C(=O)c3cccnc3Sc3ccccc32)cc1C | -2 | -1 | -1 | 33*
Nc1ccc(C(Cc2ccnc3ccccc23)Cc2ccnc3ccccc23)cc1 | . | -1 | . | .
CCOC(=O)/C=C/c1ccc2c(c1)S(=O)(=O)N(C1CCCC1)[C@H]2CC(=O)OCC | . | 2 | . | .
Cc1ccc(S(=O)(=O)N2CCN(C(=O)CSc3ccc(Cl)cc3)CC2)cc1 | -17 | 2 | 0 | -1
CC(C)CN(CC(C)C)c1ccc(/C=C/c2nc3ccccc3s2)cc1 | . | 2 | . | .
CC(=O)NCCCN(Cc1ccc(Cl)c(Cl)c1)c1ccc(Br)cn1 | . | -1 | . | .
SMILES | TRPML1 blocker | TRPML1 ag | TRHR agonist | TRHR enhancer
CC(C)(C)n1ncc2c(=O)n(Cc3ccccc3CS(=O)(=O)c3ccccc3)cnc21 | -7 | 1 | . | .
CCOC(=O)c1ccc(NC(=O)Cn2nc(C)c3ccccc3c2=O)cc1 | 12 | 0 | 0 | 30*
COc1cc([N+](=O)[O-])c2ncccc2c1 | 0 | 1 | -1 | 0
CCCOc1ccc(Cc2nn3c(=O)/c(=C/c4ccco4)sc3nc2=O)cc1 | 0 | 50* | 0 | 3
Cc1ccc(CNc2nc(-c3ccco3)nn2C(=O)c2ccccc2[N+](=O)[O-])cc1 | 24 | 2 | -2 | 37*
CCc1ccc(CNc2ccc3c(c2)ncn3C)cc1 | 14 | 0 | 0 | 31*
O=C(CNS(=O)(=O)c1ccccc1F)NNC(=O)c1ccc(Br)cc1 | 7 | 0 | 0 | 32*
COc1ccc(/C=C/CN2CCN(CCc3ccccc3)C(CCO)C2)cc1 (stereo not given) | -4 | 0 | 0 | 39*
CC1=CC(C)(C)N(C(=O)CN2C(=O)c3ccccc3C2=O)c2ccccc21 | -4 | 96* | 0 | -1
O=C(CSc1nc2ccc(NC(=O)CSc3nnnn3-c3ccccc3)cc2s1)Nc1ccccc1 | 18 | 0 | 2 | 2
O=[S+]([O-])(c1ccc(N2CCOCC2)nc1)N1CCN([S+](=O)([O-])c2c(F)cccc2F)CC1 | . | . | 1 | -2
CC1C(=O)N2CCCc3cc(S(=O)(=O)Nc4ccccc4C(N)=O)cc1c32 (stereo not given) | -20 | 1 | 0 | 32*
